Most compounds without a hit are left out; they make up all but 3.3% or so of the library.
12-hLO inh: 12-hLO (ALOX12) enzyme inhibition | P18054 | purified 12-hLO, xylenol orange hydroperoxide absorbance | Potency, µM (series often up to 57.1 µM), without a hit: top-dose activity change, negative = inhibition, hits mostly inhibitors | 150,000 tested, 0.12% active | AID 1452; further: potency means the concentration at half of the fitted maximal effect; on the % scale 0 is the no-effect control and ±100 the full control effect; nearly all actives have a fitted effect of over 55% in size
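Xylenol orange chromogenic assay: hydroperoxide from 12hLO oxidises Fe(II), giving red-shifted Fe(III)-XO absorbance. Conditions: 150 nM enzyme, 40 uM arachidonic acid, 25 mM Hepes pH 7.0, 0.01% Triton X-100, 30 min, room temperature.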
NPSR antag: antagonists of human neuropeptide S receptor cAMP signaling; Potency, µM (top dose mostly 38.3 µM), for inactives: at the top dose activity change, negative = inhibition, most hits filed as inhibitors; 220,000 tested, 1% active; AID 1461; CHO-NPSR cells, cAMP TR-FRET, antagonist mode; further: potency means the concentration at half of the fitted maximal effect; on the % scale 0 is the no-effect control and ±100 the full control effect; nearly all actives have a fitted effect of over 50% in size
Target sequence (Q6W5P4 whole entry, looked up): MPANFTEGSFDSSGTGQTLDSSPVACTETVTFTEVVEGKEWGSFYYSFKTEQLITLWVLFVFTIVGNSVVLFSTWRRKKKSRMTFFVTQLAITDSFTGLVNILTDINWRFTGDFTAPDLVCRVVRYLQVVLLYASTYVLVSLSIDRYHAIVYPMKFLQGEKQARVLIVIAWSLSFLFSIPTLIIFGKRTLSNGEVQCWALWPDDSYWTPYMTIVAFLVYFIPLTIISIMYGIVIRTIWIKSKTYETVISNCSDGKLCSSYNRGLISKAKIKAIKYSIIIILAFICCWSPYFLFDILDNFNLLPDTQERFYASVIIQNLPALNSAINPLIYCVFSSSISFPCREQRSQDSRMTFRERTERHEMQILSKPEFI
HTT ATP protect: Huntington cell model cytoprotection by ATP luminescence | PC12 HTT-Q103 induced, cytoprotection, ATP luminescence, 40 h | Potency, µM (highest dose often 56.4 µM), inactives show cytoprotection (ATP increase), usual class: activators | AID 1471 | 230,000 tested, 0.14% active; further: potency means the concentration at half of the fitted maximal effect; % of control where 0% means no effect; nearly all actives have a fitted effect of over 45% in size
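Readout: ATPlite luminescence (ATP level). Model: stable PC12, inducible Htt exon1 Q103-GFP. Inducer: tebufenozide, 100 nM final. Compounds: dose series. No G418 in medium.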
IMPase inh: IMPase inhibition in cells. P97697. CHO-M1 cells, IP1 accumulation, HTRF TR-FRET ratio. inhibition (IP1 accumulation), % at 46.1 µM. 120,000 tested, under 10 active; active means well fitted curve in the direction sought with a large enough effect in the signal ratio, not every such curve was filed as active; inconclusive means small, poorly fitted or top-dose-only effect, or a change in a side signal; inactive means no such curve, though single readings can be large or run the other way; the % refers to the signal ratio;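 further: cells stimulated with carbachol in lithium chloride buffer; plate controls were DMSO basal wells for no effect and reference inhibitor wells for full effect; higher means more IMPase inhibition seen as more IP1 and lower FRET ratio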
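Cellular IMPase inhibition is scored as a rise in cytosolic IP1, detected by competitive TR-FRET between d2-labelled IP1 and a europium anti-IP1 antibody. M1-expressing CHO cells were stimulated with carbachol for 30 min at 37C, with lithium (50 mM LiCl) present in the buffer.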
PNC inhibitor: perinucleolar compartment assembly inhibition | PC3M PTB-GFP, PNC prevalence imaging, 16 h; stronger effect = lower value | activity change (PNC), negative = inhibition, % at 10 µM | 140,000 tested, 3.1% active | AID 2417;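 active means readout at or below -70, meaning at least 70% loss of cells showing the perinucleolar compartment, a nuclear body marking cancer cells; inconclusive means readout between -30 and a set limit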;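 further: plate controls were DMSO wells for no effect and camptothecin positive control wells for full effect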
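Read-out is percentage of cells bearing a perinucleolar compartment, from automated 20x imaging of fixed, Hoechst-stained PC3M PTB-GFP cells. Cells were seeded 4 h, then exposed 16 h to compound (23 nl of library stock) in duplicate plates.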
HTT aggregate: reduces HttQ103-GFP aggregates in PC12 cells; PC12 HttQ103-GFP aggregates, Acumen cytometry, 40 h; Potency, µM (doses to about 46.1 µM), inactives show at the highest dose activity change, negative = inhibition, actives largely listed as inhibitors; 220,000 tested, 1.1% active; AID 1688; further: potency means the concentration at half of the fitted maximal effect; on the % scale 0 is the no-effect control and ±100 the full control effect; nearly all actives have a fitted effect of over 60% in size
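Huntingtin Q103 exon 1–GFP aggregates in induced PC12 cells (100 nM tebufenozide) were quantified by cytometry from lysates, with compounds dosed in titration.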
An asterisk follows results filed as active; ? = inconclusive; / = not tested or not shown; [ ] = another dose, or the depositor's remark. Unless noted, the call rests on the fitted dose curve; in most records, active means well fitted curve in the direction sought with a large enough effect; inconclusive means small, poorly fitted or top-dose-only effect, or another doubt; inactive means no such curve, though single readings can be large; an effect the other way counts as inactive or inconclusive.

SMILES	12-hLO inh	NPSR antag	HTT ATP protect	IMPase inh	PNC inhibitor	HTT aggregate
CCOC(=O)N1CCN(c2c(-c3ccc(C(C)C)cc3)c(=O)c2=O)CC1	?	-26%[46.1 µM]	-15%[0.074 µM]	3	2	21%
Cn1cnnc1Sc1nc2c(c(=O)n(C)c(=O)n2C)n1Cc1ccccc1Cl	4%	-1%[46.1 µM]	6%[10 µM]	10	-92*	-5%
CC(C)c1ccccc1NC(=O)COc1ccc(C(=O)NCCc2ccccc2)cc1	-6%	-10%[46.1 µM]	15%[10 µM]	5	2	-4%
COc1cccc(Oc2cn[nH]c2-c2ccc(O)cc2O)c1	-27%	-20%[46.1 µM]	-10%[10 µM]	1	-86*	?
O=C(Nc1ccc2c(c1)CCC2)C1CCN(c2c3c(nc4ncnn24)CCC3)CC1	-9%	-6%[46.1 µM]	5%[10 µM]	0	19	11µM*
COc1ccc(C(=O)Nc2ccc3[nH]c(-c4cccc(OC)c4)cc(=O)c3c2)cc1	-2%[0.00818 µM]	-11%	-170%	/	-119*	-12%
CCNc1ncc2nc(CCc3ccccc3)c(=O)n(C)c2n1	-6%	/	-112%	/	/	/
CCn1cc(C(C)NC(=O)COc2ccc(Cl)cc2C)c(C)n1 (stereo not drawn)	-1%	-4%[46.1 µM]	2%[10 µM]	2	-95*	?
O=C(CSc1nnc(SCc2ccc(Cl)cc2)s1)N/N=C/c1c[nH]c2ccccc12	-1%	-31%	4%[10 µM]	/	-83*	-7%
COc1cc(NC(=S)NCCC(c2ccccc2)c2ccccc2)c(OC)cc1Cl	22µM*	-13%[46.1 µM]	-15%[10 µM]	-21	74	12%
Cc1[nH]n(-c2cccc3ccccc23)c(=O)c1/C=N/NC(=O)c1cccc([N+](=O)[O-])c1	-8%	-15%	7%[10 µM]	/	-12	10µM*
CCn1c2ccccc2c2cc(NC(=O)c3cc(OC)cc(OC)c3)ccc21	0%	13%	-80%[10 µM]	/	-97*	1%
O=C(Nc1ccc(S(=O)(=O)NC2=NCCCCC2)cc1)c1ccco1	/	12%	/	/	/	-10%
COc1cccc(Oc2cn[nH]c2-c2ccc(OC)cc2O)c1	?	?	-18%	1	-17	-8%
CC(=O)Nc1ccc(NC(=O)c2ccccc2Sc2ccc([N+](=O)[O-])cc2Cl)cc1	-3%	-4%	-9%[10 µM]	-7	-80*	5%
O=C(Nc1ccc2c(c1)OCO2)N1CCC(CO)(CC2CCCCO2)CC1 (stereo not drawn)	/	4%	-4%[10 µM]	/	/	-18%[9.22 µM]
COc1cccc(CC2(CO)CCCN(CC3=Cc4cc(Cl)ccc4OC3)C2)c1 (stereo not drawn)	/	48%	-16%[10 µM]	/	/	-6%[9.22 µM]
COc1cc(OC)cc(-c2n[nH]c(=S)n2-c2ccc3c(c2)OCO3)c1	-3%	-27%	-5%[10 µM]	/	-104*	7%
COc1ccc(S(=O)(=O)N2CCN(c3cc(-c4ccccc4)nc4ncnn34)CC2)cc1	-11%	-24%[46.1 µM]	4%[10 µM]	-8	-10	13µM*
Cc1cccc(CN2C(=O)N/C(=C/c3ccc(C)s3)C2=O)c1	-2%	-11%[46.1 µM]	-30%	13	?	-31%
CCCOc1ccc(NC(=O)CC2C(=O)N(CC)C(=S)N2CCNC(C)=O)cc1 (stereo not drawn)	-1%	0%	/	/	-113*	14%
C=CCOC(=O)C1=C(C)N=C2SCCC(=O)N2C1c1ccc(OC(=O)c2ccco2)cc1 (stereo not drawn)	3%	-23%[46.1 µM]	-14%	-5	-127*	-20%
O=C(c1ccc(S(=O)(=O)N2CCOCC2)cc1)N1CCN(c2ccccn2)CC1	/	5%	-22%	/	/	-6%
O=C1CC(c2ccccc2F)c2cc3c(cc2N1)CCC3 (stereo not drawn)	-1%	6%[46.1 µM]	-77%	5	-9	-13%
COCCCN1C(=O)CC(C(=O)OC)=C1C	/	28%	-3%	/	/	12%
CCOC(=O)C1=C(CC)Nc2ccccc2N/C1=N\S(=O)(=O)c1ccc2ccccc2c1	/	-39%	/	/	/	?
C/C(N)=C(/C#N)C(=O)CSc1nnc(SCc2ccc(Cl)cc2)s1	-6%	-5%[46.1 µM]	-4%[10 µM]	3	?	11µM*
COc1ccc(-n2c(-c3ccc(Cl)cc3)c[n+]3c2CCc2ccccc2-3)cc1	/	-15%	-68%	/	/	13µM*
